About 3,300 (1.1%) of roughly 300,000 compounds were called active. About 6% were inconclusive and are not listed. The sample as a whole holds a higher share of actives than the screen did. Values without a mark were called inactive.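 The calls were made as follows: active = more than half of the replicate wells show a fall in the fluorescence ratio signal beyond about 16% (limit read from the data, passing the limit was not always enough); inconclusive = exactly half of the replicate wells pass the set limit; inactive = fewer than half of replicates pass the limit.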
tested on: Ran GTPase (GTP-bound) - importin-beta complex; test: disruptors of Ran-importin-beta complex formation – biochemical, FRET, CFP-Ran, YFP-importin-beta, homogeneous, primary screen (AID 2216); conditions: cell-free CFP-Ran/YFP-importin-beta FRET ratio; hits give high values; concentration not given here;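 also: 0% = DMSO wells and 100% = Ran loaded with GDP instead of GTP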

Row | SMILES | inhibition
1 | COc1cccc(COC(=O)C2CCN(S(=O)(=O)c3cccs3)CC2)c1OC | 8.84%
2 | CCOC(=O)c1c(C)oc2cc(Br)c(OCC(N)=O)cc12 | 19% (active)
3 | Cc1cc(C)c(S(=O)(=O)N2CCCC2CNC(=O)c2ccc3c(c2)OCO3)c(C)c1 (stereo unspecified) | 4.9%
4 | CCOc1ccc(C(=O)NC2CCN(C(=O)Nc3ccccc3OC)CC2)cc1 | -1.22%
5 | CCOc1ccc(S(=O)(=O)NCCC(=O)N2CCCCCCC2)cc1 | 0.262%
6 | COc1ccccc1CCNS(=O)(=O)c1cc2c3c(c1)C(C)C(=O)N3CCC2 (stereo unspecified) | 4.16%
7 | COC(=O)C1=C(C)OC(N)=C(C#N)C1c1cc(OC)ccc1OC (stereo unspecified) | -2.56%
8 | NC(=O)c1c(Nc2nc3c(F)cccc3s2)sc2c1CCCC2 | 154% (active)
9 | CCCNC(=O)c1c(N)n(-c2ccc(S(N)(=O)=O)cc2)c2nc3ccccc3nc12 | 12.3%
10 | Cc1ccc(NC(=S)NCCN2CCOCC2)cc1 | 18% (active)
11 | CCCCOc1ccc(CSC(=N)N)cc1[N+](=O)[O-] | -0.296%
12 | COc1ccccc1/C=C/C1=NC(=C\N(C)C)/C(=O)O1 | 37% (active)
13 | CCCCn1c(N)c(N(CCOC)C(=O)c2cccc(S(=O)(=O)N3CCCCC3)c2)c(=O)[nH]c1=O | 6.51%
14 | CCN(CC(=O)Nc1c(F)cccc1F)C(=O)c1ccc(-c2ccccc2)cc1 | -2.68%
15 | CCOC(=O)c1cc2ccccc2n1CC(=O)c1ccccc1 | -1.27%
16 | COc1ccc(C(CNC(=O)c2cccc(S(=O)(=O)Nc3ccccc3Cl)c2)N2CCOCC2)cc1 (stereo unspecified) | 10.7%
17 | CCN1C(=O)[C@@H]2[C@@H](c3ccc(-c4ccccc4)cc3)N3CCCC[C@@]3(C(=O)OC)[C@@H]2C1=O | -2.21%
18 | Cc1noc(C)c1CSCC(=O)N(CCC(C)C)c1c(N)n(Cc2ccccc2)c(=O)[nH]c1=O | -1.15%
19 | COC(C/C=C/C(=O)[C@@H](C)OCc1ccccc1)OC | -3.23%
20 | O=S(=O)(NCCNS(=O)(=O)c1ccccc1)c1ccccc1 | 1.2%
21 | COc1ccc(C(CNC(=O)c2cccc(NS(=O)(=O)c3ccc(C)c(F)c3)c2)N2CCCC2)cc1 (stereo unspecified) | -0.978%
22 | CN(C)c1ccc(/C=N/Nc2cc(N3CCOCC3)nc(N3CCOCC3)n2)cc1 | 25.8% (active)
23 | COc1cc(SC)ccc1C(=O)Nc1cc(C)ccn1 | -5.84%
24 | O=C1N[C@@H](Cc2ccccc2)C(=O)N2[C@@H]3N(S(=O)(=O)c4ccc(F)cc4)c4ccccc4[C@]3(Br)C[C@@H]12 | 5.5%

Row | SMILES | inhibition
25 | CC1CC(=O)N(CC(=O)Nc2cccc(Cl)c2)c2ccccc2S1(=O)=O (stereo unspecified) | 18.5% (active)
26 | CCC1CCC/C1=N\NC(=O)c1ccc(Cl)cc1 (stereo unspecified) | -0.716%
27 | COC(=O)c1ccc(SCc2ccccc2)nc1 | 1.08%
28 | CCc1ccc(C(=O)COC(=O)c2ccco2)cc1 | -1.46%
29 | CCCCCCc1cc2cc(-c3nnc(-c4ccccc4)o3)c(=O)oc2cc1O | 161% (active)
30 | O=S(=O)(Nc1ccc(O)c2ccccc12)c1ccc(OC(F)(F)F)cc1 | 2.4%
31 | Cc1nc2ccccc2c(=O)n1-c1ccc(NS(=O)(=O)c2ccc(F)cc2F)cc1 | 0.359%
32 | COc1ccc(C(=O)CC(=O)c2ccc(C)cc2)c(O)c1 | 2.86%
33 | Cc1cc(C)c(S(=O)(=O)n2cc(C(C)C(N)C(=O)O)c3ccccc32)c(C)c1 (stereo unspecified) | -3.39%
34 | COC(=O)c1c(-c2ccsc2)oc2ccc(-c3cc(OC)c(OC)c(OC)c3)cc12 | -4.62%
35 | N#C/C(=C/c1ccc(N2CCCCC2)o1)C(=O)NCCc1c[nH]c2ccccc12 | 36.8% (active)
36 | CC(=O)Nc1ccc(-c2nc3ccccc3o2)cc1 | -2.08%
37 | CCOC(=O)c1c(NC(=S)Nc2ccccc2C)sc2c1CCC2 | -2.16%
38 | Cc1cccn2c(=O)c3cc(C(=O)NCCN4CCOCC4)c(=N)n(Cc4cccnc4)c3nc12 | 167% (active)
39 | COc1ccc(N=Nc2ccc(O)c(P(=O)(c3ccccc3)c3ccccc3)c2)cc1 | -0.168%
40 | O=C(c1ccc(F)c(S(=O)(=O)N2CCOCC2)c1)N(CCc1ccccc1)Cc1ccccc1 | 7.49%
41 | O=C(N/N=C/c1cc(Br)c(O)c([N+](=O)[O-])c1)C(O)(c1ccccc1)c1ccccc1 | -0.0435%
42 | Cc1ccc(OCCNC(=O)CNC(=O)c2ccc(C)c(C)c2)cc1 | 4.18%
43 | COc1ccc(-n2nnnc2CNC(=O)c2ccc3ccccc3c2)cc1 | 3.81%
44 | O=C(/C(=C/c1cccc(Cl)c1)c1nc2ccccc2[nH]1)c1ccccc1 | 2.15%
45 | Cc1cc(/C=C2/SC(=O)N(CC(=O)N3CCCC3)C2=O)c(C)n1C | -0.395%
46 | O=C(CCCN=C1NS(=O)(=O)c2ccccc21)OCC(=O)c1ccc(F)c(F)c1 | 3.32%
47 | CC(C)C1C2=C(CC(C)(C)CC2=O)ON1c1ccccc1 (stereo unspecified) | 26.1% (active)
48 | COc1ccc(/C=N/Nc2cc(N3CCOCC3)nc(C)n2)c(OC)c1 | -3.31%

Row | SMILES | inhibition
49 | Cc1ccc2nc(NC(=O)CSc3nc(=O)n(CCCN(C)C)c4c3CCC4)sc2c1 | 1.53%
50 | COc1ccc(C2CC(c3cccs3)=NN2C(=O)CCC(=O)O)cc1OC (stereo unspecified) | -4.44%
51 | CCOC(=O)c1c(NC(=S)Nc2ccccc2)sc2c1CCN(C)C2 | 70% (active)
52 | CCn1nc(NC(=O)c2ccco2)c2cc3ccc(C)cc3nc21 | 23.1% (active)
53 | COc1cc(SC)ccc1C(=O)Nc1nc(C)cs1 | 18.1% (active)
54 | Cc1nc(Nc2ccc3c(c2)OCCO3)c2nnn(Cc3ccccc3Cl)c2n1 | 3.56%
55 | C=C(C)CNC(=O)c1ccc(OC2CCN(C(=O)COC)CC2)cc1 | -0.667%
56 | CCN1CCN(C(=O)N(Cc2ccc(Cl)cc2)S(=O)(=O)c2ccc(C)cc2)CC1 | 9.84%
57 | COc1cc(-c2nnc(NC(=O)C3=COCCO3)o2)cc(OC)c1OC | -0.69%
58 | CCOC(=O)C1CCN(Cc2c(C(=O)N3CCOCC3)nc3c(C)cccn23)CC1 | -0.645%
59 | Cc1ccc(S(=O)(=O)n2cccc2CO)cc1 | -0.413%
60 | COc1cc(OC)c(OC)cc1CN1CCN(C(=O)c2cccc3ccccc23)CC1 | 2.06%
61 | CCOc1ccc(-n2c(O)c(/C=N/c3ccnn3Cc3ccncc3)c3ccccc3c2=O)cc1 | 0.299%
62 | CCCCN(C(=O)CCNC(=O)NC12CC3CC(CC(C3)C1)C2)c1c(N)n(CCCC)c(=O)[nH]c1=O | 0.758%
63 | CCOc1ccccc1C1C(C(=O)OC)=CN(C)C=C1C(=O)OC | 118% (active)
64 | CC(C)CN(C(=O)COC(=O)c1ccc(Cl)c(N)c1)c1c(N)n(Cc2ccccc2)c(=O)[nH]c1=O | 3.15%
65 | Cc1cccn2c(=O)nc(SCC(=O)NCc3ccccc3Cl)nc12 | -2.28%
66 | COCCn1c(SC(C)C(=O)NC2CC2)nnc1-c1cccc(C)c1 (stereo unspecified) | -0.425%
67 | COc1ccc(N2CCN(C(=O)COC(=O)c3cccc(S(=O)(=O)Nc4ccccc4OC)c3)CC2)cc1 | -1.93%
68 | Cc1cc(C)c(S(=O)(=O)NCC(c2ccc3c(c2)OCO3)N2CCOCC2)c(C)c1 (stereo unspecified) | 2.24%
69 | CC1CCN(c2ccc(-c3ccc(NC(=O)c4ccco4)cc3)nn2)CC1 | 0.987%
70 | Cc1ccc2nc(N3CCN(C(=O)c4ccco4)CC3)sc2c1 | -2.41%
71 | COc1ccc(CCNC(=O)C(=O)NCC2CCNCC2)cc1OC | 4.38%
72 | CN(C)/C=C1\C=C(c2ccccc2)OC1=O | -3.27%

Row | SMILES | inhibition
73 | COc1ccc(Cc2nnc(NC(=O)c3cc(OC)c(OC)c(OC)c3)s2)cc1OC | 3.23%
74 | O=C(NCCOc1cccnc1)c1ccc(OC2CCN(Cc3ccccn3)CC2)cc1 | 0.854%
75 | O=C(CSc1nc(=O)n2ccccc2n1)Nc1ccc2c(c1)OCCO2 | 0.244%
76 | CCCCCCCNC(=O)C1(CC2CC(c3cccc(Br)c3)=NO2)CCN(C(=O)c2cc(OCC)c(OCC)c(OCC)c2)CC1 (stereo unspecified) | -1.08%
77 | COc1cc2c(cc1OC)CN(CC(=O)Nc1ccc(F)cc1)CC2 | 16.9% (active)
78 | COc1cc(/C=C(\C#N)c2nc3ccccc3[nH]2)ccc1O | -13.2%
79 | Cc1ccc(S(=O)(=O)CC(=O)Nc2sc(C)c(C)c2C(N)=O)cc1 | 1.11%
80 | COC(=O)C1=CN(C)C=C(C(=O)OC)C1c1ccc(Cl)cc1Cl | 2.63%
81 | Cc1cc(=O)oc2cc(NC(=O)C(C)Oc3ccccc3)ccc12 (stereo unspecified) | 3.05%
82 | COC(=O)c1ccc(C(=O)OC)c(NC(=S)N2CCCCC2)c1 | 55.3% (active)
83 | Oc1ccc(CN2CCN(c3ncccn3)CC2)cc1 | -6.09%
84 | CCn1c2ccccc2c2cc(NC(=O)CNC)ccc21 | 18.8% (active)
85 | Cc1cc2c(cc1C)NC(c1ccccn1)C1=C(CC(C)(C)CC1=O)N2 (stereo unspecified) | -3.07%
86 | N#C/C(=C/c1ccc(N2CCOCC2)o1)C(=O)N1CCOCC1 | 39.5% (active)
87 | O=C(CSC(=S)N1CCOCC1)c1ccccc1 | 0.663%
88 | COc1ccc(C(=O)C[n+]2ccc(N)c(C)c2C)cc1 | 26.2% (active)
89 | COC(=O)c1ccc(C(=O)OC)c(NC(=S)N2CCN(c3ccc(F)cc3)CC2)c1 | 6.98%
90 | Cc1ccc(N2C(=O)C3CC3C2=O)cc1 (stereo unspecified) | 1.85%
91 | CC(=O)Nc1ccc(C(=O)/C=C/c2ccc[nH]2)cc1 | 16.6% (active)
92 | CCOc1ccc(NC(=O)[C@H](C)NC(=O)C2CC(=O)N(c3ccc(OC)cc3)C2)cc1 (stereo partly specified) | 2.72%
93 | Cc1cc(C(=O)OC(C)C(=O)NC2CCCCC2C)c(C)o1 (stereo unspecified) | -3.61%
94 | O=C(NNC(=O)c1cc(-c2ccccc2Cl)nc2ccccc12)c1csc(N2CCOCC2)n1 | 1.15%
95 | Cc1ccc(-c2nc3ccccc3[nH]c2=O)cc1 | 3.42%
96 | Cn1c(SCC(=O)c2ccc(F)cc2)nnc1-c1ccccn1 | 8.68%
